Experimental findings from PubChem BioAssay (NCATS) are described below.

Structures are written as SMILES. “And” between values parts separate entries of the source, which are not always exact repeats. Equal entries are not always repeated. Records with an inconclusive call do not appear. A number with no mark means an inactive call. The call rests on the fitted dose curve; in most records, active means well fitted inhibition curve with a large enough effect in the signal ratio, with a control signal flat (not every such curve was filed as active); inconclusive means small, poorly fitted or top-dose-only effect, or effect the other way, or a change in a side signal; inactive means no such curve, though single readings can be large or run the other way; the % refers to the signal ratio.
On the % scale 0 is the no-effect control and ±100 the full control effect.

Chain of Retinoic acid receptor RXR-alpha (Homo sapiens) (P19793 whole entry, looked up): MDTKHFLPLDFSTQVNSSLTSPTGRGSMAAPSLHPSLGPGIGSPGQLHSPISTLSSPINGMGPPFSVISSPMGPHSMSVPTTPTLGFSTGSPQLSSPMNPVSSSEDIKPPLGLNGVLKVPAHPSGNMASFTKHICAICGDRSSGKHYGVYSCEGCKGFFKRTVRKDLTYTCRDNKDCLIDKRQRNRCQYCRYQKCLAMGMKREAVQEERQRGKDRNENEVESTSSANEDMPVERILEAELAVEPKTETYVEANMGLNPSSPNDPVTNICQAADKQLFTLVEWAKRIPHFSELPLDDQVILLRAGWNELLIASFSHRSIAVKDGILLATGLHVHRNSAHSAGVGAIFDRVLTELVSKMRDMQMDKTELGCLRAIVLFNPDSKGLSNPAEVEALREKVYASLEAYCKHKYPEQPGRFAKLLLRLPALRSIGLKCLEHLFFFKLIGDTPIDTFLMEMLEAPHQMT

This experiment has as its target Retinoic acid receptor RXR-alpha (Homo sapiens) (UniProt P19793). The experiment is described as follows: qHTS assay for small molecule antagonists of retinoid X receptor alpha signaling (AID 588546). The conditions noted are these: HEK293T RXRa-UAS-bla, beta-lactamase ratio, antagonist mode. From the text:
NIH Chemical Genomics Center [NCGC] U.S. Environmental Protection Agency [EPA] National Institutes of Environmental Health Sciences [NIEHS] National Toxicology Program [NTP] NCGC Assay Overview The Retinoid X receptor (RXR), a nuclear hormone receptor is expressed in liver, spleen, placenta, epidermis, central nervous system. These receptors are able to form homo and heterodimers with other nuclear receptors and due to this heterodimerizing ability, RXR functions as master regulators producing diverse physiological effects. Three subtypes of RXR exist; alpha, beta and gamma. Retinoid X receptor alpha (RXR-alpha) has potential roles in metabolic signaling pathways, skin alopecia, dermal cysts, cardiac development, insulin sensitization etc. Therefore screening environmental chemicals on RXR-alpha signaling can be used for the studies focused on such therapeutic applications.
NCGC Assay Protocol Summary Using a beta-lactamase reporter-gene under control of Retinoid X receptor--alpha (RXR-alpha) response element, a cell-based assay [GeneBLAzer (RXR-alpha -UAS-bla assay developed by Invitrogen] was used to measure RXR-alpha ligands signaling. GeneBLAzer RXR-alpha -UAS-bla HEK293T cells were used with assay medium containing 2% charcoal-stripped FBS. The assay was performed in clear bottom black Greiner 1536-well plates. Library compounds were measured for their ability to inhibit the reporter gene activity. Compounds were screened in a titration series in 1536-well format. The fluorescence intensity (405 nm excitation, 460/530 nm emission) was measured using an EnVision plate reader. Data was normalized relative to 9-cis-retinoic acid control (500 nM, 100%), and DMSO only wells (basal, 0%). Concentration-response titration points for each compound were fitted to the Hill equation yielding concentrations of half-maximal inhibition (IC50) and maximal response (efficacy) values. qHTS protocol for RXR-alpha beta-lactamase assay in antagonist mode [Step] [Parameter] [Value] [Description] 1. Reagent; 5 uL; 2500 cells/well 2. Incubation; 37 C for 4 hrs 3. Compounds; 23 nL; 0.59 nM to 92 uM 4. Controls (DMSO); 23 nL 5. Agonist (Stimulator); 1uL; 9-cis-retinoic acid at 500 nM and 100 nM final concentrations 6. Incubation; 37 C for 18 hrs 7. Detection reagent; 1 uL of CCF4-dye 8. Incubation; RT for 2 hrs 9. Detection; Fluorescence; Envision plate reader
Regarding `NC(=O)NC(N)=O`, the max response is 66.5%.

With `c1ccc(Nc2ccccc2)cc1`, the max response is -5.42% and 3.85%.

Consider `CCCOCC(C)OCC(C)O` (stereo not given), for which the max response is 13.7%.

On to `Cc1ccc(C)c(O)c1`, for which the max response was 6.26%.

Consider `CC(=O)c1ccc([N+](=O)[O-])cc1`, for which the max response was 1.74%.

As for `O=[N+]([O-])c1ccc(Cl)cc1Cl`, the max response was 10.3%.

On to `CC(=O)OCc1ccco1`, for which the max response was 29.2%.

Regarding `C=Cc1ccccc1C=C`, the max response was -4.16%.

On to `C/C=C(/C)C#N`, for which the max response was 32%.

Regarding `O=C(O)CNC(=O)c1ccc(CO)o1`, the max response is -8.36%.

As to `Cc1ccc2ncccc2c1`, the max response was 2.87%.

As to `CNC(=O)N(c1ccccc1)c1ccccc1`, the max response is -3.69%.

On to `CC(=O)Nc1ccccc1C`, for which the max response is 2.75%.

On to `C/C=C1\CC2C=CC1C2` (stereo not given), for which the max response was 6.71%.

Take `CCC(C)(C)C`: the max response was 11.7%.

For `COc1cccc2sc(N)nc12`, the max response is -10.9%.

Turning to `Clc1ccccn1`, the max response is 21.3%.

As for `COc1ccccc1[N+](=O)[O-]`, the max response is 20.4% and 0.175%.

As for `Cc1c(C(=O)O)cccc1[N+](=O)[O-]`, the max response was -1.44%.

With `Nc1ccccc1[N+](=O)[O-]`, the max response was -0.391%.

For `CCOc1cccc(N)c1`, the max response is -4.73%.

For the compound `CC(=O)C1(C)CC2=C(CCCC2(C)C)CC1C` (stereo not given), the max response is 25.5%.

As to `Nc1nc(-c2ccccc2)cs1`, the max response is -5.77%.

`Clc1ccc(Cl)c(Cl)c1Cl`: the max response was 10.9% and -11.3%.

As to `BrC/C=C/CBr`, the max response is -9.94%.

Regarding `COCCOC(=O)c1ccccc1C(=O)OCCOC`, the max response is 23.2%.

As to `CCOc1ccccc1N`, the max response was 20.5%.

With `CCCCOCCOCCSC#N`, the max response is 5.89%.

As for `CC=O`, the max response was -0.48%.

Take `CC(=O)c1ccccn1`: the max response was -5.68%.

For `Nc1cc([N+](=O)[O-])ccc1C(=O)O`, the max response was 19.8% and -9.41%.

Regarding `CCNS(=O)(=O)c1ccc(C)cc1`, the max response was 3.72%.

As for `CCCCCCC(=O)O`, the max response was 7.92%.

As for `Nc1cccc(O)c1`, the max response is 1.85%.

As for `C1CCOC1`, the max response is 0.04%.

Turning to `CC(=O)c1nccs1`, the max response is -9.7%.

For the compound `O=C(O[C@@H](C(=O)O)[C@@H](OC(=O)c1ccccc1)C(=O)O)c1ccccc1`, the max response was -0.94%.

With `NS(=O)(=O)O`, the max response is 17%.

Take `c1ccc2c(c1)Oc1ccccc1S2`: the max response was 5.17%.

Take `Cc1ccc(S(=O)(=O)NC2CCCCC2)cc1`: the max response was 11.2%.
